# Hit rate of the full screen: of about 5,500 compounds, about 2,000 (36%) were called active. Inconclusive results (about 18%) are left out. The list shows a part of the results. Values without a mark were called inactive. Cut-off read from the data, not from the text of the source: active = normalized growth mostly below about 0.91 (no sharp cut-off); inconclusive = no clear call, values can overlap the other calls; inactive = mostly above about 0.92.
# Assay: chemical genetic growth profiling, strain panel (AID 1159580);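 note: tested at 20 µM; growth read once vehicle control cultures reached saturation at 30 °C; 1 = growth at the plate median or of vehicle wells; lower values mean less growth of the strain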
# Conditions: S. cerevisiae deletion strains, growth OD
# [1] = locus YDL101C, strain DUN1, active compounds read low
# [2] = locus YHR030C, strain SLT2, active compounds read low
# [3] = locus YDR150W, strain NUM1, active compounds read low
# [4] = locus YNL128W, strain TEP1, active compounds read low
# [5] = locus YPL055C, strain LGE1, active compounds read low
# [6] = locus YPL241C, strain CIN2, active compounds read low
# [7] = locus YAL013W, strain DEP1, active compounds read low
# [8] = locus YBR229C, strain ROT2, active compounds read low
# [9] = locus YEL061C, strain CIN8, active compounds read low
# [10] = locus YGR078C, strain PAC10, active compounds read low
# [11] = locus YHR087W, strain rtc3, active compounds read low
# [12] = locus YJR043C, strain POL32, active compounds read low
# [13] = locus YJR075W, strain HOC1, active compounds read low
# [14] = locus YKL190W, strain CNB1, active compounds read low
# [15] = locus YLR039C, strain RIC1, active compounds read low
# [16] = locus YLR058C, strain SHM2 (second series), active compounds read low
# [17] = locus YLR085C, strain ARP6, active compounds read low
# [18] = locus YLR262C, strain YPT6, active compounds read low
# [19] = locus YML094W, strain GIM5, active compounds read low
# [20] = locus YMR219W, strain ESC1, active compounds read low
# [21] = locus YNL153C, strain GIM3, active compounds read low
# [22] = locus YNL298W, strain CLA4 (second series), active compounds read low
# [23] = locus YNL322C, strain KRE1, active compounds read low
# [24] = locus YNR030W, strain Alg12, active compounds read low
# [25] = locus YPR135W, strain CTF4, active compounds read low
structure (smiles),measurement,setting,value
Cc1oc(C(C)(C)C)cc1-c1cc(NC(=O)c2ccccc2)n[nH]1,normalized growth,"locus YAR019C, strain CDC15, active compounds read low",0.965
same,normalized growth,"locus YBL105C, strain PKC1, active compounds read low",0.98
same,normalized growth,"locus YBR135W, strain CKS1, active compounds read low",0.974
same,normalized growth,"locus YBR136W, strain MEC1, active compounds read low",0.975
same,normalized growth,"locus YBR160W, strain CDC28, active compounds read low",0.97
same,normalized growth,"locus YDL017W, strain CDC7, active compounds read low",0.99
same,normalized growth,"locus YDL028C, strain MPS1, active compounds read low",0.948
same,normalized growth,[1],0.994
same,normalized growth,"locus YDL108W, strain KIN28, active compounds read low",0.972
same,normalized growth,"locus YDL132W, strain cdc53, active compounds read low",0.993
same,normalized growth,"locus YDL214C, strain PRR2, active compounds read low",0.913
same,normalized growth,"locus YDR052C, strain DBF4, active compounds read low",0.984
same,normalized growth,"locus YDR054C, strain cdc34, active compounds read low",0.966
same,normalized growth,"locus YDR226W, strain ADK1, active compounds read low",0.962
same,normalized growth,"locus YDR477W, strain SNF1, active compounds read low",0.924
same,normalized growth,"locus YER123W, strain YCK3, active compounds read low",0.885
same,normalized growth,"locus YER133W, strain GLC7, active compounds read low",0.957
same,normalized growth,"locus YFL009W, strain cdc4, active compounds read low",0.951
same,normalized growth,"locus YFL029C, strain CAK1, active compounds read low",0.962
same,normalized growth,"locus YFR003C, strain YPI1, active compounds read low",0.988
same,normalized growth,"locus YFR019W, strain FAB1, active compounds read low",0.921
same,normalized growth,"locus YFR028C, strain CDC14, active compounds read low",0.961
same,normalized growth,"locus YGR040W, strain KSS1, active compounds read low",0.94
same,normalized growth,"locus YGR052W, strain FMP48, active compounds read low",0.93
same,normalized growth,"locus YGR092W, strain DBF2, active compounds read low",0.743
same,normalized growth,[2],0.611 (active)
same,normalized growth,"locus YHR079C, strain IRE1, active compounds read low",0.695
same,normalized growth,"locus YHR082C, strain KSP1, active compounds read low",0.81
same,normalized growth,"locus YHR205W, strain SCH9, active compounds read low",0.849
same,normalized growth,"locus YIL147C, strain SLN1, active compounds read low",0.966
same,normalized growth,"locus YJL095W, strain BCK1, active compounds read low",0.822
same,normalized growth,"locus YJL128C, strain PBS2, active compounds read low",0.908
same,normalized growth,"locus YJL157C, strain FAR1, active compounds read low",0.909
same,normalized growth,"locus YJR016C, strain ILV3, active compounds read low",0.981
same,normalized growth,"locus YJR066W, strain TOR1 (second series), active compounds read low",0.883
same,normalized growth,"locus YJR066W, strain TOR1, active compounds read low",0.798
same,normalized growth,"locus YKL048C, strain ELM1, active compounds read low",0.943
same,normalized growth,"locus YKL067W, strain YNK1, active compounds read low",0.899
same,normalized growth,"locus YKL101W, strain HSL1, active compounds read low",0.878
same,normalized growth,"locus YKL193C, strain SDS22, active compounds read low",0.98
same,normalized growth,"locus YKL203C, strain TOR2, active compounds read low",1.01
same,normalized growth,"locus YLR113W, strain HOG1, active compounds read low",0.778 (active)
same,normalized growth,"locus YLR133W, strain CKI1, active compounds read low",0.911
same,normalized growth,"locus YLR403W, strain SFP1, active compounds read low",0.925
same,normalized growth,"locus YML070W, strain DAK1, active compounds read low",0.872
same,normalized growth,"locus YMR001C, strain CDC5, active compounds read low",0.95
same,normalized growth,"locus YMR205C, strain PFK2 (second series), active compounds read low",0.922
same,normalized growth,"locus YMR277W, strain FCP1, active compounds read low",0.95
same,normalized growth,"locus YNL006W, strain LST8, active compounds read low",0.962
same,normalized growth,"locus YNL020C, strain ARK1, active compounds read low",0.903
same,normalized growth,"locus YNL161W, strain CBK1, active compounds read low",0.976
same,normalized growth,"locus YNL183C, strain NPR1, active compounds read low",0.963
same,normalized growth,"locus YNL207W, strain RIO2, active compounds read low",0.969
same,normalized growth,"locus YNL222W, strain SSU72, active compounds read low",0.969
same,normalized growth,"locus YNL307C, strain MCK1 (second series), active compounds read low",0.876
same,normalized growth,"locus YOL078W, strain AVO1, active compounds read low",0.981
same,normalized growth,"locus YOL136C, strain PFK27, active compounds read low",0.866
same,normalized growth,"locus YOR061W, strain CKA2, active compounds read low",0.91
same,normalized growth,"locus YOR119C, strain RIO1, active compounds read low",0.928
same,normalized growth,"locus YOR231W, strain MKK1, active compounds read low",0.791
same,normalized growth,"locus YOR329C, strain SCD5, active compounds read low",0.981
same,normalized growth,"locus YPL031C, strain PHO85, active compounds read low",0.908
same,normalized growth,"locus YPL153C, strain RAD53, active compounds read low",0.877
same,normalized growth,"locus YPL204W, strain HRR25, active compounds read low",0.883
same,normalized growth,"locus YPL209C, strain IPL1, active compounds read low",0.972
same,normalized growth,"locus YPL256C, strain CLN2, active compounds read low",0.844 (active)
same,normalized growth,"locus YPR025C, strain CCL1, active compounds read low",0.979
same,normalized growth,"locus YPR106W, strain ISR1, active compounds read low",0.969
same,normalized growth,"locus YPR111W, strain DBF20, active compounds read low",0.935
same,normalized growth,"strain NNK1, active compounds read low",0.951
same,normalized growth,"strain TSCII, active compounds read low",0.958
O=c1cc(-c2ccccc2)[nH]c2nc(Cl)ccc12,normalized growth,"locus YAL040C, strain CLN3, active compounds read low",0.964
same,normalized growth,"locus YCL061C, strain MRC1 (second series), active compounds read low",1
same,normalized growth,[3],1.01
same,normalized growth,"locus YDR363W, strain ESC2, active compounds read low",0.979
same,normalized growth,"locus YER002W, strain NOP16, active compounds read low",1.03
same,normalized growth,[4],0.962
same,normalized growth,"locus YNL175C, strain NOP13, active compounds read low",0.989
same,normalized growth,"locus YNL197C, strain WHI3, active compounds read low",1.01
same,normalized growth,"locus YNL224C, strain SQS1, active compounds read low",0.977
same,normalized growth,"locus YOR083W, strain WHI5 (second series), active compounds read low",0.989
same,normalized growth,[5],0.997
same,normalized growth,[6],1
O=C(Nc1cc(-c2ccccc2)[nH]n1)c1ccccc1,normalized growth,[7],0.938
same,normalized growth,[8],0.947
same,normalized growth,[1],0.935
same,normalized growth,"locus YDL134C, strain PPH21, active compounds read low",0.923
same,normalized growth,[3],1.03
same,normalized growth,[9],0.867 (active)
same,normalized growth,[10],0.936
same,normalized growth,[2],0.619 (active)
same,normalized growth,[11],0.913
same,normalized growth,[12],0.919 (active)
same,normalized growth,[13],0.902
same,normalized growth,[14],0.89 (active)
same,normalized growth,[15],0.719 (active)
same,normalized growth,[16],0.982
same,normalized growth,[17],0.634 (active)
same,normalized growth,[18],0.79 (active)
same,normalized growth,[19],0.888
same,normalized growth,[20],0.968
same,normalized growth,"locus YMR307W, strain GAS1, active compounds read low",0.492 (active)
same,normalized growth,[4],0.973
same,normalized growth,[21],0.946
same,normalized growth,[22],0.844
same,normalized growth,[23],0.988
same,normalized growth,[24],0.867 (active)
same,normalized growth,"locus YOL006C, strain TOP1, active compounds read low",0.63 (active)
same,normalized growth,[5],0.907
same,normalized growth,[6],0.865
same,normalized growth,[25],0.488 (active)
Cc1cccc(NC(=O)c2ccccc2)c1,normalized growth,[7],0.961
same,normalized growth,[8],0.958
same,normalized growth,[1],0.991
same,normalized growth,[3],0.974
same,normalized growth,[9],0.945
same,normalized growth,[10],0.951
same,normalized growth,"locus YGR229C, strain SMI1, active compounds read low",0.977
same,normalized growth,[2],0.827
same,normalized growth,[11],0.937
same,normalized growth,"locus YJL187C, strain SWE1, active compounds read low",0.946
same,normalized growth,[12],0.952
same,normalized growth,[13],0.913
same,normalized growth,[14],0.988
same,normalized growth,[15],0.809
same,normalized growth,[16],0.981
same,normalized growth,[17],0.897
same,normalized growth,[18],0.854
same,normalized growth,[19],0.924
same,normalized growth,[20],0.967
same,normalized growth,"locus YMR263W, strain SAP30, active compounds read low",0.973
same,normalized growth,[4],0.992
same,normalized growth,[21],0.973
same,normalized growth,[22],0.887
same,normalized growth,[23],0.98
same,normalized growth,[24],0.951
same,normalized growth,[5],0.971
same,normalized growth,[6],0.91
same,normalized growth,[25],0.798
